Screens from PubChem.
Mac1 fbg enh = enhancers of human CD11b/CD18 binding to fibrinogen | AID 1499 | K562 CD11b/CD18 adhesion to fibrinogen, ATPlite luminescence | hit rate 0.07% among 93,000 | P05107+P11215 | activation, % at 10 µM;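 active = 10 µM primary screen giving 50% or more activity, confirmed by 40% or more on retest at that dose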
CYP2C19 act = increases human CYP2C19 enzyme activity | 96,000 tested, under 10 active | P33261 | activation factor at 5 µM | recombinant CYP2C19, luciferin-H EGE luminescence; stronger effect = higher value; 0 = fully inhibited enzyme, 1 = untreated enzyme;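 active = activation factor of at least 2 at 5 µM in the primary screen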;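 note: 0 = wells with 2.5 mM tranylcypromine and 1 = vehicle-only wells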
Target sequence (P33261 whole entry, looked up): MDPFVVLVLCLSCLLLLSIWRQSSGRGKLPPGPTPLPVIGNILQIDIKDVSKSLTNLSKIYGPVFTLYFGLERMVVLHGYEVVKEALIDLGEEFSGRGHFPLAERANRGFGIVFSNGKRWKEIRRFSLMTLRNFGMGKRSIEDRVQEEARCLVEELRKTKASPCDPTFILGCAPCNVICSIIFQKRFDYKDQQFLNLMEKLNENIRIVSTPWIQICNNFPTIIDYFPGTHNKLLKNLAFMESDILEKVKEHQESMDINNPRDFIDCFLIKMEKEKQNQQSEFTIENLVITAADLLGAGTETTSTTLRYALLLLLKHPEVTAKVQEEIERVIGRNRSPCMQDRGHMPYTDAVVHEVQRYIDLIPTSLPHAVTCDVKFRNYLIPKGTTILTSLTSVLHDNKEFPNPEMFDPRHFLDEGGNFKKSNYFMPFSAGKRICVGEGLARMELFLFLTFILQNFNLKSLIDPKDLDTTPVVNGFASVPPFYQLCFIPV
CYP2C19 inh = human CYP2C19 inhibition; hit rate 21% among 96,000; inhibition, % at 5 µM; CYP2C19 Supersomes, luciferin-H EGE luminescence, 30 min;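 active = CYP2C19 inhibition above a set limit at 5 µM in the primary screen, cut at about 50% in these data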;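 note: plate controls were negative control wells for no effect and 2.5 mM tranylcypromine positive control for full effect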
CYP2C9 act = activators of human CYP2C9 | P11712 | recombinant CYP2C9, luciferin-H conversion, luminescence; stronger effect = higher value; factor 1 = untreated enzyme, 0 = blocked | activation factor at 5 µM | hit rate 1.4% among 96,000;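 active = activation factor of 2 or more for CYP2C9 at a 5 µM dose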;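 note: 0 = sulfaphenazole-blocked wells and 1 = vehicle-only wells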
Mac1 fbg inh = inhibitors of human CD11b/CD18 binding to fibrinogen; P05107+P11215; K562 CD11b/CD18 adhesion to fibrinogen, ATPlite luminescence; Mn2+ added to activate the integrin; AID 1497; hit rate 0.54% among 93,000; inhibition, % at 10 µM;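 active = primary inhibition of 50% or more at 10 µM, then 40% or more on retest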
CYP2C9 inhib = inhibitors of human CYP2C9; P11712; CYP2C9 Supersomes, luciferin-H conversion, luminescence; inhibition, % at 5 µM; hit rate 20% among 96,000;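 active = blocking of liver enzyme CYP2C9 beyond about 50% at 5 µM, limit read from the data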
Starred values were filed as active, the others as inactive; nt = no result given. This is a sample that favours compounds with a hit; in the whole collection about 28% have one here.

SMILES	Mac1 fbg enh	CYP2C19 act	CYP2C19 inh	CYP2C9 act	Mac1 fbg inh	CYP2C9 inhib
Cc1nc2cc(N3CCCCC3)c(NC(=O)c3ccncc3)cc2c(=O)n1Cc1ccccc1	5.3	0.6	35.8	0.2	17.1	80.7*
c1ccc(-c2nc(NCC3CCCO3)c3oc4ccccc4c3n2)cc1 (stereo unspecified)	4.0	0.8	15.1	0.9	-7.7	14.5
C[C@H](N)c1nnc(SCc2ccc(Cl)cc2Cl)o1	2.5	0	100.4*	0.2	11.8	81.6*
O=C(CCSc1ccc(Cl)cc1)NC12CC3CC(CC(C3)C1)C2	-6.3	0.6	35.3	0.6	3.0	36.8
N#Cc1ccsc1NC(=O)CSc1ncnc2ccccc12	57.5	0.7	30.2	0.4	-8.5	64.5*
CCCCCc1ccc(S(=O)(=O)NCCc2ccncc2)cc1	-6.0	0	100.4*	0	89.4	96.8*
O=C(Nc1ccccc1)Nc1ccc(C(=O)N2CCOCC2)cc1	nt	0.6	44.1	0.9	nt	13.1
O=C(Nc1ccc2c(c1)OCO2)C1CCCN1C(=O)NCc1ccccc1 (stereo unspecified)	7.2	0	97.2*	0.3	0.6	72.0*
Cc1ccc(N2C(=O)c3ccccc3C2Nc2ccccc2)nc1 (stereo unspecified)	4.7	0.8	21.7	1	-2.2	2.7
Cc1cccc(N2C(N)=C(C#N)C(C#N)(C#N)C2c2ccccc2)c1 (stereo unspecified)	-3.5	0.8	20.0	0.5	12.1	54.7*
O=C(NCCC1=CCCCC1)C1CCCN(S(=O)(=O)c2cccnc2)C1 (stereo unspecified)	0.7	0.4	58.2*	0.5	-6.5	53.6*
O=C(COc1ccc2ccccc2c1Br)NNC(=O)Nc1ccccc1	10.9	0.7	28.5	1.4	2.9	-44.6
CC(C)NC(C(=O)Nc1cc(Cl)cc(Cl)c1)c1ccccc1 (stereo unspecified)	-0.8	0.3	71.0*	0.3	16.8	72.2*
CCCc1cc(=O)[nH]c(Nc2cc(OC)ccc2OC)n1	1.8	1	2.9	0.6	-10.5	43.0
O=C(Cn1cc(SCc2ccccc2Cl)c2ccccc21)N1CCOCC1	0.9	nt	nt	nt	9.7	nt
COc1ccc2[nH]c3c(N4CCC(O)(c5cccc(C(F)(F)F)c5)CC4)ncnc3c2c1	-2.5	0.6	40.3	0.3	7.5	67.3*
CC(C)Cn1c(-c2ccc(Cl)cc2)cnc1SCC(=O)N1CCOCC1	nt	0.7	30.9	0.8	nt	23.2
CCCC(C)NC(=O)c1ccc(F)cc1 (stereo unspecified)	-1.4	1.1	-5.0	1.2	-32.1	-20.1
CC(=O)Nc1cccc(C(=O)/C=C/c2ccc(/C=C/C(=O)c3cccc(NC(C)=O)c3)cc2)c1	2.5	nt	nt	nt	24.9	nt
CCn1cc(C(=O)N2CCCc3ccccc32)c2cc(OC)c(OC)cc2c1=O	-5.3	0.4	55.7*	0.8	12.0	20.9
CCSc1ncnc2c1sc1nc(-c3ccco3)c3c(c12)CC(C)(C)OC3	-3.9	1.1	-11.6	0.9	-2.5	9.3
O=C(CN1C(=O)NC2(CCCCC2)C1=O)NC1CCCc2ccccc21 (stereo unspecified)	-1.7	nt	nt	nt	-4.4	nt
O=C(CSc1ccc2nnc(-c3cccnc3)n2n1)NCc1ccc2c(c1)OCO2	-1.5	1.1	-13.2	0.9	-5.5	11.2
CC1=C(C(=O)OC(C)C)C(c2coc3ccccc3c2=O)C2=C(CCCC2=O)N1 (stereo unspecified)	-0.2	0.5	46.4	0.4	-7.2	62.4*
O=C(NCC1COc2ccccc2O1)C1CCCN(S(=O)(=O)c2cccc3cccnc23)C1 (stereo unspecified)	3.0	0.2	75.3*	1.9	-4.2	-93.4
SMILES	Mac1 fbg enh	CYP2C19 act	CYP2C19 inh	CYP2C9 act	Mac1 fbg inh	CYP2C9 inhib
COc1ccc(OC)c(NC(=O)CSc2nnc(Cc3cccn3C)n2-c2ccc(F)cc2)c1	3.2	0.3	72.9*	0.5	5.5	54.2*
Cc1cc(C)cc(N(CC(=O)N2CCn3c2nc2ccccc23)S(=O)(=O)c2c(C)noc2C)c1	2.0	0.8	24.2	0.5	-2.3	48.4
Cc1ccc(Cn2c(SCC(C)C)nc3c2c(=O)n(C)c(=O)n3C)cc1	-1.1	0.7	26.7	0.9	3.3	5.1
COc1ccc(/C=C2/C(=O)N(CC3CCCO3)C(=S)N2C)c(OC)c1 (stereo unspecified)	2.4	0.4	63.9*	0.1	-5.2	90.4*
CCc1cc(OCCN2C(=O)NC(C)(C)C2=O)ccc1Cl	-4.6	0.3	74.3*	0.6	1.8	42.1
O=CNC(Cc1ccccc1)C(=O)O (stereo unspecified)	0.0	1	3.4	1	15.3	-2.9
O=C(Nc1ccccc1)c1sc2cc(C(F)(F)F)cnc2c1-c1cccs1	4.0	0.5	52.1*	0.3	0.0	73.9*
CC1CCN(c2nc3ccc(C(=O)N4CCN(Cc5ccccc5)CC4)cc3s2)CC1	8.4	0.4	59.6*	0.6	29.6	37.4
O=C(CCCn1c(=O)c2sccc2n(CC(=O)NCc2ccco2)c1=O)NCc1ccco1	-0.3	0.9	7.6	0.8	-5.3	19.5
CCOC(=O)N1CCN(C(=O)C(NC(=O)c2ccc(CC)cc2)C(C)C)CC1 (stereo unspecified)	3.6	1.2	-15.7	1.1	nt	-7.2
CCCCn1c(CN(C)Cc2ccccc2)nc2c1c(=O)n(C)c(=O)n2C	-3.2	0.4	55.1*	0	29.9	98.1*
COc1cc(NC(=O)c2ccco2)c(OC)cc1NC(=O)CCC(=O)Nc1cc(C)ccc1C	-1.0	0.7	28.3	0.5	-2.1	46.3
Cn1cnnc1SCC(=O)c1ccc2c(c1)CCCC2	-4.2	0.8	19.6	1.1	1.4	-9.8
COc1ccc(/C=N/n2c(SC)nnc2-c2ccccc2)cc1C	4.8	0.5	54.1*	0.7	11.7	32.3
CSc1ccc(Cl)c(C(=O)OCC(=O)NCc2ccco2)c1	15.7	0.1	92.8*	0.6	3.7	43.0
CCCCNc1ccc2nsnc2c1[N+](=O)[O-]	-1.5	nt	nt	nt	4.1	nt
Cc1ccc(NCCNc2ccc(C)cc2)cc1	3.6	0	100.0*	0.9	-4.3	11.5
O=C(Oc1cccc2cccnc12)c1ccc2c(c1)OCCO2	1.0	0.6	44.8	3.3*	4.2	-231.1
CCOC(=O)c1sc(=S)n(C)c1NC(=O)c1ccccc1C	4.5	nt	nt	nt	15.2	nt
Oc1ccc(Cl)cc1C1=NCCNC(C(F)(F)C(F)F)=C1	1.9	1	1.7	1	-9.5	3.3
O=C(Nc1c(C(=O)Nc2ccccc2)cnn1-c1ccccc1)c1ccco1	-0.3	1.1	-5.7	0.7	4.0	26.4
O=C1c2cccnc2C(=O)N1Cc1ccc(F)cc1	nt	0.8	18.3	1	nt	3.4
